Data taken from ChEMBL document CHEMBL1961873, “Compounds: GSK PKIS; Assays: Nanosyn kinase panel” (2012).

Experiments:
[1] = target: Serine/threonine-protein kinase MARK2 (Homo sapiens) (UniProt Q7KZI7); conditions: at 1 µM
[2] = target: PAS domain-containing serine/threonine-protein kinase (Homo sapiens) (UniProt Q96RG2); conditions: at 0.1 µM
[3] = target: PAS domain-containing serine/threonine-protein kinase (Homo sapiens) (UniProt Q96RG2); conditions: at 1 µM
[4] = target: Phosphorylase b kinase gamma catalytic chain, skeletal muscle/heart isoform (Homo sapiens) (UniProt Q16816); conditions: at 0.1 µM
Phosphorylase b kinase gamma catalytic chain, skeletal muscle/heart isoform (Homo sapiens), sequence (Q16816 whole entry, looked up, canonical isoform): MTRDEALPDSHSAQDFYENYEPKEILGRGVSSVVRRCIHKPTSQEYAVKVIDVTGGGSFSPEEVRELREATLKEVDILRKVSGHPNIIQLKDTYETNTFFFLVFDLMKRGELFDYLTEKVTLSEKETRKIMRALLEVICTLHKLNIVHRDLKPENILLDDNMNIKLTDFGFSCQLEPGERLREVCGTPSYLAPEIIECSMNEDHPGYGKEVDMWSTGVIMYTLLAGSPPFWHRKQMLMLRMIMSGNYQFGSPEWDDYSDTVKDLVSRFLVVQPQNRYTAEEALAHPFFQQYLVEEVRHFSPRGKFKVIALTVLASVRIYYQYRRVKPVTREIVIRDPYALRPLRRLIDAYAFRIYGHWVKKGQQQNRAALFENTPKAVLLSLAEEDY

[5] = target: Phosphorylase b kinase gamma catalytic chain, skeletal muscle/heart isoform (Homo sapiens) (UniProt Q16816); conditions: at 1 µM
[6] = target: T1, Phosphorylase b kinase gamma catalytic chain, liver/testis isoform (Homo sapiens) (UniProt P15735); conditions: at 0.1 µM
T1 sequence (whole entry): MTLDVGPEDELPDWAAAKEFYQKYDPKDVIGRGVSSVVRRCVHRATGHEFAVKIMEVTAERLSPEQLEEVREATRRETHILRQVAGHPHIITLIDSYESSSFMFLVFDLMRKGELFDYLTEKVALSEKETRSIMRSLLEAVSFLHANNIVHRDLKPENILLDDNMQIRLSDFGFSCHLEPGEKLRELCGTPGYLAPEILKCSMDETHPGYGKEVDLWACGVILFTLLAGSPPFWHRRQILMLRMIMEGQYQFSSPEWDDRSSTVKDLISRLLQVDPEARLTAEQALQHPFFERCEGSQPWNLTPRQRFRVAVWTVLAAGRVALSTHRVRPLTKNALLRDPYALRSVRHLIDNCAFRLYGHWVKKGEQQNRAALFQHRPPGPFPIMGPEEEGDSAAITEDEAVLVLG

[7] = target: T1, Phosphorylase b kinase gamma catalytic chain, liver/testis isoform (Homo sapiens); conditions: at 1 µM
[8] = target: Serine/threonine-protein kinase pim-1 (Homo sapiens) (UniProt P11309); conditions: at 0.1 µM
Serine/threonine-protein kinase pim-1 (Homo sapiens), sequence (P11309 whole entry, looked up): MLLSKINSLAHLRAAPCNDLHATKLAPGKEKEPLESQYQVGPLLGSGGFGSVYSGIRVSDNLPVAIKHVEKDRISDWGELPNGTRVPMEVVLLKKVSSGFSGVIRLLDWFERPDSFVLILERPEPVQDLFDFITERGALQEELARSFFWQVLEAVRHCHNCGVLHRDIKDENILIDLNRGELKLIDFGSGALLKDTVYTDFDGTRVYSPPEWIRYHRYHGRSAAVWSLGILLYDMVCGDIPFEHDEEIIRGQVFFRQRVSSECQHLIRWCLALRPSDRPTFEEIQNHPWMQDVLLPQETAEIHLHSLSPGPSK

[9] = target: Serine/threonine-protein kinase pim-1 (Homo sapiens) (UniProt P11309); conditions: at 1 µM
[10] = target: Serine/threonine-protein kinase pim-2 (Homo sapiens) (UniProt Q9P1W9); conditions: at 0.1 µM
Serine/threonine-protein kinase pim-2 (Homo sapiens), sequence (Q9P1W9 whole entry, looked up): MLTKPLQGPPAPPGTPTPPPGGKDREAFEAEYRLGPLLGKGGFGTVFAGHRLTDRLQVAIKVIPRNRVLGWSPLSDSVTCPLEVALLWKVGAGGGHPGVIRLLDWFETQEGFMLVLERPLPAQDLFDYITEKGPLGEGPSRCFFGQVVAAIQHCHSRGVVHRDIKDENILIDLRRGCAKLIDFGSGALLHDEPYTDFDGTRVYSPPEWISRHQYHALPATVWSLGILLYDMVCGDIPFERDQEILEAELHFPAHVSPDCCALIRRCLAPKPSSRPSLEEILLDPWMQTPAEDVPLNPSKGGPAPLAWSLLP

[11] = target: Serine/threonine-protein kinase pim-2 (Homo sapiens) (UniProt Q9P1W9); conditions: at 1 µM
[12] = target: Serine/threonine-protein kinase pim-3 (Homo sapiens) (UniProt Q86V86); conditions: at 0.1 µM
[13] = target: Serine/threonine-protein kinase pim-3 (Homo sapiens) (UniProt Q86V86); conditions: at 1 µM
[14] = target: T2, MAP kinase-activated protein kinase 5 (Homo sapiens) (UniProt Q8IW41); conditions: at 0.1 µM
T2 sequence (whole entry): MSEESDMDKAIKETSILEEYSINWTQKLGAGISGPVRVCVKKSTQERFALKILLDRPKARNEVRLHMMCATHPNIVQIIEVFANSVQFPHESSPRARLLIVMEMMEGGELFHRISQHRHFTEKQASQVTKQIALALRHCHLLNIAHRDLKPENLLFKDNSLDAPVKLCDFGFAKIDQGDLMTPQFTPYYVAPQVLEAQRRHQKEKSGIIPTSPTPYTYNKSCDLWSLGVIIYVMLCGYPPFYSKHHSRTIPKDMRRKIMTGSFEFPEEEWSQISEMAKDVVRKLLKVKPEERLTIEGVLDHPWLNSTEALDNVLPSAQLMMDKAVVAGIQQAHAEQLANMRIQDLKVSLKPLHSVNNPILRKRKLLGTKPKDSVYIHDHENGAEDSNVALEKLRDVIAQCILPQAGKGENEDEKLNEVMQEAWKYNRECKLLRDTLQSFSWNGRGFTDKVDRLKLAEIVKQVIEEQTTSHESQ

[15] = target: T2, MAP kinase-activated protein kinase 5 (Homo sapiens); conditions: at 1 µM
[16] = target: Serine/threonine-protein kinase SIK1 (Homo sapiens) (UniProt P57059); conditions: at 0.1 µM
[17] = target: Serine/threonine-protein kinase SIK1 (Homo sapiens) (UniProt P57059); conditions: at 1 µM
[18] = target: Serine/threonine-protein kinase SIK2 (Homo sapiens) (UniProt Q9H0K1); conditions: at 0.1 µM
Serine/threonine-protein kinase SIK2 (Homo sapiens), sequence (Q9H0K1 whole entry, looked up): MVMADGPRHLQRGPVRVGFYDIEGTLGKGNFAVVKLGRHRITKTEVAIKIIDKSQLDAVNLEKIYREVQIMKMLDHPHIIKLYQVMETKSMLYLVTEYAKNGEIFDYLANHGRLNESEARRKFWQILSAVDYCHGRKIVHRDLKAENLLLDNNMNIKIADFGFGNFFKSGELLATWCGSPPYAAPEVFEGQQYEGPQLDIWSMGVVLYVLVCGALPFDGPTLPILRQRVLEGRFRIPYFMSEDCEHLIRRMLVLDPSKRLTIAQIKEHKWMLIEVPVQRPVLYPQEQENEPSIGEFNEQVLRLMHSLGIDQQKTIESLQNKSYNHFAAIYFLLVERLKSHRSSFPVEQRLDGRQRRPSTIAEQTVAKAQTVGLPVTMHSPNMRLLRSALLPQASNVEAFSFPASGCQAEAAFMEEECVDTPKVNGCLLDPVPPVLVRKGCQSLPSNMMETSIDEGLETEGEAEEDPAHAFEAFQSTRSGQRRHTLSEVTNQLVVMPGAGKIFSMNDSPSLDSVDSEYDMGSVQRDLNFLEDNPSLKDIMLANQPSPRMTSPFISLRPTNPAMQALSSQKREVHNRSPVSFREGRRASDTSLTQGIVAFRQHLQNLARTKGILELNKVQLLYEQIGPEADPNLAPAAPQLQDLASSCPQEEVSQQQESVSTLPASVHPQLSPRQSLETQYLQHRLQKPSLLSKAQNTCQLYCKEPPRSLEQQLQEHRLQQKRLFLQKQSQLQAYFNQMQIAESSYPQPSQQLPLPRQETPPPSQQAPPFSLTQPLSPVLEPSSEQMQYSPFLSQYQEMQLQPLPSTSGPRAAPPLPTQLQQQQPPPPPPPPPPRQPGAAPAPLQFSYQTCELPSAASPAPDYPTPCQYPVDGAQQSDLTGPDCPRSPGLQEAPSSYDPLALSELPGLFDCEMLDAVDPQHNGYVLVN

[19] = target: Serine/threonine-protein kinase SIK2 (Homo sapiens) (UniProt Q9H0K1); conditions: at 1 µM
[20] = target: T3, Serine/threonine-protein kinase TBK1 (Homo sapiens) (UniProt Q9UHD2); conditions: at 0.1 µM;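 also: values are the mean TBK1 inhibition, taken from the GSK PKIS screening data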
T3 sequence (whole entry): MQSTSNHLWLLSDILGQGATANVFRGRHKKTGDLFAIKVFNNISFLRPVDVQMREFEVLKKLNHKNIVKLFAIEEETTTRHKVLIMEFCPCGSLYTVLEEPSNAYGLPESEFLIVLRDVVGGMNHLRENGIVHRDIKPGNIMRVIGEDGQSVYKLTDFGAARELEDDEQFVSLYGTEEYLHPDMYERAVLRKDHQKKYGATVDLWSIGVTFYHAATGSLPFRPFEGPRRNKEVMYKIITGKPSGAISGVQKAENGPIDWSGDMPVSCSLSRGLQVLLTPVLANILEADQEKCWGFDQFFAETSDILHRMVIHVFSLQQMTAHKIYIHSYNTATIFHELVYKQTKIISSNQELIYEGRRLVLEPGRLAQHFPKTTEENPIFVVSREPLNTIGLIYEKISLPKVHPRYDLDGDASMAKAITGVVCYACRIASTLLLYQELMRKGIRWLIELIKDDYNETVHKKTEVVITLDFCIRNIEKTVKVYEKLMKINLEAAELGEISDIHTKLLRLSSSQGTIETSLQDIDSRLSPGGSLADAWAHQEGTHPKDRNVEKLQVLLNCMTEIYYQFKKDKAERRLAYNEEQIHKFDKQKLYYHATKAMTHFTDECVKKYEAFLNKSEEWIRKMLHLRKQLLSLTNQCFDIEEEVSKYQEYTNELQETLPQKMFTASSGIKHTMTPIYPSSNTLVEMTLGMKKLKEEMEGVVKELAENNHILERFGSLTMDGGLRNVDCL

Serine/threonine-protein kinase MARK2 (Homo sapiens), sequence (Q7KZI7 whole entry, the tested form may be a part): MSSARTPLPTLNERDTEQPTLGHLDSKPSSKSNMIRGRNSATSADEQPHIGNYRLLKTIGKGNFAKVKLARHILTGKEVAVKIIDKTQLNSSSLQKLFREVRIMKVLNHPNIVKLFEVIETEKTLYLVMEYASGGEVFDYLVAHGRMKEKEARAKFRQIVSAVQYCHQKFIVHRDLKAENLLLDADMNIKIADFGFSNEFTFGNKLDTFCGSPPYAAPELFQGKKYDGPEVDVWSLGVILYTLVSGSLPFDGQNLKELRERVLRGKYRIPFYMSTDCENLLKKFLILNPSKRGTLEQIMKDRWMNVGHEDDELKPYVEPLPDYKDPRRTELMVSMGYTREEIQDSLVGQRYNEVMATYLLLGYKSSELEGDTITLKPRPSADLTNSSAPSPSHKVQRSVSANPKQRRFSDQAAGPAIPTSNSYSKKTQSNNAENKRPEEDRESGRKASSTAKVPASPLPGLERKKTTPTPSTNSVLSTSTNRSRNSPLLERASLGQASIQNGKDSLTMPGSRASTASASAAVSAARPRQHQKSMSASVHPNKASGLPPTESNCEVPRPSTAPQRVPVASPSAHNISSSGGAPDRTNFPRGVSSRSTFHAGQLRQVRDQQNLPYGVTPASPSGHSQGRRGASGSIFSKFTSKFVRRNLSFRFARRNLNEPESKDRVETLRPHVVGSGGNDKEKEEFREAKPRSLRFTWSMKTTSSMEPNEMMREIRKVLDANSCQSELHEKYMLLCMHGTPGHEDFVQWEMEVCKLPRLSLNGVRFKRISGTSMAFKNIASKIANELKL
PAS domain-containing serine/threonine-protein kinase (Homo sapiens), sequence (Q96RG2 whole entry, the tested form may be a part, canonical isoform): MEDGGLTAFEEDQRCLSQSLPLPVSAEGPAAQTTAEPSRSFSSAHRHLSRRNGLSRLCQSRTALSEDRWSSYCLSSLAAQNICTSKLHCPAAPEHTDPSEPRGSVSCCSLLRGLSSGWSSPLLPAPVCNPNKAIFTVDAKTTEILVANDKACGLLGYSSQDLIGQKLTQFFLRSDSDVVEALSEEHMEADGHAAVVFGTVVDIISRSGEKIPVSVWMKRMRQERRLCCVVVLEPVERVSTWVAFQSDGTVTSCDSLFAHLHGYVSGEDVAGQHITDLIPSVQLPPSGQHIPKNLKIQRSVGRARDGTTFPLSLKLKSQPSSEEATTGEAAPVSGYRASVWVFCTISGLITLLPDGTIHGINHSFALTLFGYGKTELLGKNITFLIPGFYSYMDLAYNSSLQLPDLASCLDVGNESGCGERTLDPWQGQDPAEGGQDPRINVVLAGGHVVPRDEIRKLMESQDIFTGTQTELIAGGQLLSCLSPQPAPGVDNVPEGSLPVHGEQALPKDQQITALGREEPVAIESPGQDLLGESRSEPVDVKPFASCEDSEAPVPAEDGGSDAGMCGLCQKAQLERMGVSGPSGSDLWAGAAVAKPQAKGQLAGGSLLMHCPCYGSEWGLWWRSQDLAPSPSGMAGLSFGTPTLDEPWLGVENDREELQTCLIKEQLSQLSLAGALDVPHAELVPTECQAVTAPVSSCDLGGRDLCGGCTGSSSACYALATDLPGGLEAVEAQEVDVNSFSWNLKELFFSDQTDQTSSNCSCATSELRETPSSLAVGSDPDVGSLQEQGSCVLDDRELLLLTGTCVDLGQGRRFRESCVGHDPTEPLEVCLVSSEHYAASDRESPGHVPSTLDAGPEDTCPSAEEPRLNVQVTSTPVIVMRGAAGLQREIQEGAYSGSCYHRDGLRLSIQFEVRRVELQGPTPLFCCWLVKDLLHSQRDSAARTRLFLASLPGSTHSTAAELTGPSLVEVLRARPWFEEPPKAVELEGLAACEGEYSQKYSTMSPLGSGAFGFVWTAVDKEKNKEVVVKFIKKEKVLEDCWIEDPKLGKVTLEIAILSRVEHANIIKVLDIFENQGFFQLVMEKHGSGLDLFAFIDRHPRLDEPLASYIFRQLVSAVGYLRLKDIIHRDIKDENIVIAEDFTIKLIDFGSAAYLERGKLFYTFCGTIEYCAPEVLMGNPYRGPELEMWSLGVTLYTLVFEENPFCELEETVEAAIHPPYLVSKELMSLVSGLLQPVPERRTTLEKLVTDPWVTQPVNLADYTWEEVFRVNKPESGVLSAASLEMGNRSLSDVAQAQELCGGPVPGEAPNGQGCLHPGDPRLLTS

Row | Compound | inhibition [1] | inhibition [2] | inhibition [3] | inhibition [4] | inhibition [5] | inhibition [6] | inhibition [7] | inhibition [8] | inhibition [9] | inhibition [10] | inhibition [11] | inhibition [12] | inhibition [13] | inhibition [14] | inhibition [15] | inhibition [16] | inhibition [17] | inhibition [18] | inhibition [19] | inhibition [20]
1 | CS(=O)(=O)CCNCc1nc(-c2ccc3ncnc(Nc4ccc(OCc5cccc(C(F)(F)F)c5)cc4)c3c2)cs1 | 1.07% | 0.16% | -0.13% | 0.25% | 3.14% | 2.6% | 2.29% | 0.49% | -0.28% | -0.54% | -0.33% | -0.43% | 0.97% | 1.44% | -0.14% | 4.28% | 0.42% | 1.04% | 2.49% | 2.22%
2 | c1ccc(Cc2nc3ccc(Nc4ncnc5ccccc45)cc3[nH]2)cc1 | 2.19% | 0.03% | 0.27% | 2.35% | 4.75% | 3.39% | 4.89% | 0.17% | 0.7% | -0.72% | 0.02% | 0.69% | 3.67% | 1.42% | 1.52% | 3.13% | 5.43% | 2.47% | 7.91% | 3.57%
3 | CCn1c(-c2nonc2N)nc2ccc(F)cc21 | -0.64% | 1.69% | 0.49% | 6.81% | 7.3% | 7.81% | 12.6% | 0.08% | 1.85% | -0.12% | 0.34% | -0.77% | 4.99% | 2.78% | 4.45% | 4.96% | 8.41% | 7.14% | 12.5% | 5.18%
4 | COc1cccc(-n2nc(C)c3c(N/N=C(\C)c4ccncc4)ncnc32)c1 | 0.88% | 1.38% | 0.57% | 0.48% | 2.64% | 0.83% | 0.29% | -0.49% | 0.18% | -0.5% | -0.42% | -0.59% | -1.03% | -0.18% | -0.64% | 1.56% | 3.69% | 0.4% | -0.38% | -0.16%
5 | Cc1cc(-c2ccccn2)cc(C)c1/C=C/c1cncc(-c2nn[nH]n2)c1 | 4.96% | -0.97% | -1.06% | 3.51% | 7% | 1.5% | 5.59% | 1.73% | 2.55% | 0.01% | -0.15% | 1.13% | 3.53% | 1.22% | 1.42% | 18.9% | 74.7% | 5.34% | 21.5% | 3.59%
6 | Cc1ccc(NC(=O)CC2CC2)cc1-c1ccc(C(=O)NCC2CC2)cc1 | 0.03% | -0.28% | 0.77% | 3.12% | 5.93% | 4.45% | 4.9% | 1.51% | 0.73% | -0.33% | 0.37% | 0.23% | 1.25% | 1.21% | 1.26% | 3.64% | 9.75% | 5.46% | 4.87% | 2.81%
7 | CN1CCN(C(=O)c2ccc(NC(=O)Nc3ccc(N(C)c4ccnc(Nc5ccc(CS(C)(=O)=O)cc5)n4)cc3)cc2)CC1 | 8.38% | -0.3% | 0.27% | -1.64% | 1.5% | 2.03% | 3.05% | 0.58% | -0.28% | -0.2% | -0.35% | 0.13% | 2.14% | 1.17% | 1.29% | 3.16% | 17.6% | -0.55% | 17.4% | 2.62%
8 | CN(C)C(=O)O[C@H]1CN[C@H](C#Cc2cc3ncnc(Nc4ccc(OCc5cccc(F)c5)c(Cl)c4)c3s2)C1 | 1.09% | 0.16% | -0.64% | 2.62% | 2.71% | 2.94% | -0.02% | -0.09% | 0.1% | 0.57% | 0.45% | -0.1% | -1.11% | 0.7% | -0.94% | 4.32% | 5.89% | 11.5% | 12.2% | -0.37%
9 | CC(C)c1ccc2c(c1)NC(=O)/C2=N/Nc1ccc(S(N)(=O)=O)cc1 | -0.8% | 1.25% | 0.24% | -0.83% | 1.14% | 0.03% | 0.32% | 0.27% | -0.22% | -0.21% | 1.32% | 2.03% | 3.02% | 0.46% | 0.35% | 1.04% | 7.02% | 2.29% | 2.16% | -1%
10 | CCS(=O)(=O)c1ccc(OC)c(Nc2nccc(N(C)c3ccc4c(C)n[nH]c4c3)n2)c1 | 3.54% | -0.44% | 0.34% | 6.38% | 6.76% | 6.39% | 4.62% | 1.18% | 1.44% | 0.05% | 0.56% | -0.02% | 0.25% | 1.5% | 1.32% | 3.91% | 23.5% | -0.54% | 7.47% | 2.62%
11 | COc1cc(/C=N/Nc2ncnc3c2cnn3C(C)C)ccc1O | 1.32% | -0.76% | -1.33% | 2.28% | 5.02% | -0.14% | 1.57% | 0.52% | 2.04% | 0.9% | 4.35% | 1.2% | 7.74% | 0.1% | 0.02% | 2.84% | 14.5% | 2.78% | 23.1% | 2.37%
12 | NS(=O)(=O)c1ccc(NC=C2C(=O)Nc3ccc4ncsc4c32)cc1 | 46.2% | 0.44% | -0.6% | 20.3% | 66.4% | 8.94% | 32.1% | 2.48% | 9.5% | 1.26% | 5.46% | 2.4% | 13.1% | 2.33% | 13.9% | 5.99% | 34.1% | 9.07% | 40.7% | 13.4%
13 | Oc1cccc(-c2nc(-c3ccccc3)[nH]c2-c2ccncc2)c1 | 0.43% | 0.7% | 0.32% | 4.05% | 3.93% | 5.23% | 4.95% | 0.8% | 2.57% | -0.34% | 0.33% | -1.73% | 1.72% | 1.55% | 1.19% | 8.44% | 11.6% | 4.34% | 10.2% | 1.64%
